Measurements as given in PubChem BioAssay (NCATS).
Inconclusive results are not listed. A call without a number means that no potency is given here. Calls of active or inactive are those of the source. The call rests on the fitted dose curve; in most records, active means well fitted inhibition curve with a large enough effect; inconclusive means small, poorly fitted or top-dose-only effect; inactive means flat fitted curve, though single readings scatter.

biological target: Calcium and integrin-binding protein 1 (Homo sapiens) (UniProt Q99828); assay: Primary qHTS for Identification of Calcium Integrin Binding Protein 1 (CIB1) Competitor (AID 1508620); settings: CIB1-GST / FITC-alphaIIb peptide fluorescence polarization; series mostly up to 114 µM;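 further: GST tagged CIB1 binding a fluorescein labelled alphaIIb integrin peptide tracer; top concentration of the series differs between compounds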
Method in brief: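 Fluorescence polarization competition: CIB1-GST (1 uM final) preincubated with compound 15 min at room temperature, then FITC-labeled alphaIIb peptide (100 nM final) added for another 15 min. Polarization read at Ex 480/Em 540.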

Sequence of Calcium and integrin-binding protein 1 (Homo sapiens) (Q99828 whole entry, looked up): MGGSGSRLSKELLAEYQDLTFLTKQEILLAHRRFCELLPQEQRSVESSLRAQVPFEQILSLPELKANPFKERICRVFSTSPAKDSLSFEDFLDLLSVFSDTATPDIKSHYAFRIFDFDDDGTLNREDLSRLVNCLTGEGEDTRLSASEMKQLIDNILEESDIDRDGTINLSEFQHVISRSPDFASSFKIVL

Q: Which Potency does the source give for `Cc1cc(O)cc(O[C@@H]2O[C@H](CO)[C@@H](O)[C@H](O)[C@H]2O)c1` here?
A: Its Potency is “inactive”.

Q: For `C=CC1C(OC2OC(CO)C(O)C(O)C2O)OC=C2C(=O)N3C(C(=O)O)Cc4c([nH]c5ccccc45)C3CC21` (stereo unspecified), which Potency is on record?
A: Its Potency is “inactive”.

Q: How did the Potency turn out when `COc1cc(O)c2c(c1)C1=C[C@H](O)[C@@H](O)C[C@]1(C)OC2=O` was run?
A: Its Potency is “inactive”.

Q: `COc1cc2c(cc1OC)CC(=O)N(CCCNC[C@H]1Cc3cc(OC)c(OC)cc31)CC2` was tested. Which Potency did it give?
A: The Potency was “inactive”.

Q: With `CCC(O)C(C)C1CCC(C(C)C(=O)O)O1` (stereo unspecified) as the compound, how does the Potency read?
A: Its Potency is “inactive”.

Q: How did the Potency turn out when `CC1(C)CC[C@@]2(C(=O)O[C@@H]3O[C@H](CO)[C@@H](O)[C@H](O)[C@H]3O)C(C1)C1=CCC3[C@@]4(C)CC[C@@H](O[C@@H]5O[C@H](C(=O)O)[C@@H](O[C@@H]6OC[C@@H](O)[C@H](O)[C@H]6O)[C@H](O[C@@H]6OC[C@](O)(CO)[C@H]6O)[C@H]5O)C(C)(C)C4CC[C@@]3(C)[C@]1(C)C[C@H]2O` (stereo partly specified) was run?
A: The Potency was “inactive”.

Q: How did the Potency turn out when `C[C@@H]1O[C@@H](O[C@@H]2[C@@H](O)[C@H](O[C@H]3CC[C@@]4(C)C(CC[C@]5(C)C4CC=C4[C@@H]6CC(C)(C)CC[C@]6(C(=O)O[C@@H]6O[C@H](CO)[C@@H](O)[C@H](O)[C@H]6O)CC[C@]45C)C3(C)C)O[C@H](C(=O)O)[C@H]2O)[C@H](O)[C@H](O)[C@H]1O` (stereo partly specified) was run?
A: The Potency was “inactive”.

Q: With `C/C=C/C1=CC2=C(CO1)C(=O)C(C)(O)C(OC(=O)c1c(C)cc(OC)cc1O)C2` (stereo unspecified) as the compound, how does the Potency read?
A: The Potency was “inactive”.

Q: For `CC1(C)CC2C=C(C(=O)O)C3COC(=O)C(O)(CO)C23C1` (stereo unspecified), which Potency is on record?
A: The Potency was “inactive”.

Q: With `Cc1c(NC(=O)c2cc(C(N)=O)nc3cc(F)ccc23)c(C(F)(F)F)nn1Cc1ccc(C#N)cc1` as the compound, how does the Potency read?
A: Its Potency is “inactive”.

Q: For `O=C(O)c1cccc(S(=O)(=O)N2CCc3ccccc3C2)c1`, which Potency is on record?
A: The Potency was “inactive”.

Q: How did the Potency turn out when `CCCC(=O)C1CCN(c2ncnc3c2CN(C(=O)c2ccc(-c4ccccc4)cc2)CC3)CC1` was run?
A: The Potency was “inactive”.

Q: `CO[C@H]1O[C@@H]2O[C@]3(C)CC[C@H]4[C@H](C)CC[C@@H]([C@H]1C)[C@@]24OO3` was tested. Which Potency did it give?
A: Its Potency is “inactive”.

Q: With `COc1cc(/C=C/C=O)cc(OC)c1O[C@@H]1O[C@H](CO)[C@@H](O)[C@H](O)[C@H]1O` as the compound, how does the Potency read?
A: The Potency was “inactive”.

Q: With `CC(=O)C12OC(C)(C)OC1CC1C3CCC4=CC(=O)C=CC4(C)C3(F)C(O)CC12C` (stereo unspecified) as the compound, how does the Potency read?
A: The Potency was “inactive”.

Q: For `C[C@@H]1O[C@@H](O[C@H]2[C@H](O[C@H]3CC[C@@]4(C)C(CC[C@]5(C)C4C=C[C@]46OC[C@@]7(CCC(C)(C)C[C@H]74)[C@@H](O)C[C@]65C)[C@]3(C)CO)O[C@H](CO)[C@@H](O)[C@@H]2O[C@@H]2O[C@H](CO)[C@@H](O[C@@H]3O[C@@H](C)[C@H](O)[C@@H](O)[C@H]3O)[C@H](O)[C@H]2O)[C@H](O)[C@H](O)[C@H]1O` (stereo partly specified), which Potency is on record?
A: Its Potency is “inactive”.

Q: Which Potency does the source give for `C=CC(=O)Nc1cccc(Nc2nc(Nc3ccc(N4CCN(C(C)=O)CC4)cc3OC)ncc2C(F)(F)F)c1` here?
A: The Potency was “inactive”.

Q: `Cc1cc(=O)oc2c(C=O)c(O)ccc12` was tested. Which Potency did it give?
A: Its Potency is “inactive”.

Q: With `O=C(c1cccc(Cl)c1F)N1CCN(Cc2cccc(Nc3nccs3)n2)CC1` as the compound, how does the Potency read?
A: Its Potency is “inactive”.

Q: `C#CCN(Cc1cc2c(=O)n(C)c(CN3CCN(C)CC3)nc2cc1Cl)c1ccc(C(=O)NCc2cccnc2)cc1` was tested. Which Potency did it give?
A: Its Potency is “inactive”.

Q: For `C/C=C1\[C@H](OC2OC(COC3OC(CO)C(O)C(O)C3O)C(O)C(O)C2O)OC=C(C(=O)OC)[C@H]1CC(=O)OCCc1ccc(O)cc1` (stereo partly specified), which Potency is on record?
A: The Potency was “inactive”.

Q: `Cc1cc(OCc2nc(-c3ccccc3Cl)cs2)ccc1OCC(=O)O` was tested. Which Potency did it give?
A: The Potency was “inactive”.

Q: Which Potency does the source give for `CC1=CC(=O)C2(OC3OC(C)C(O)C(OC(=O)/C=C/c4ccccc4)C3O)C=COC(OC3OC(CO)C(O)C(O)C3O)C12` (stereo unspecified) here?
A: The Potency was “inactive”.

Q: With `O=C(Nc1ccc(S(=O)(=O)Nc2nccs2)cc1)C(c1ccccc1)c1ccccc1` as the compound, how does the Potency read?
A: Its Potency is “inactive”.

Q: `c1ccc(-c2csc(N3CCOCC3)n2)cc1` was tested. Which Potency did it give?
A: The Potency was “inactive”.

Q: How did the Potency turn out when `Cc1cccc(S(=O)(=O)N2CCC[C@@H]2CCN2CCC(C)CC2)c1` was run?
A: Its Potency is “inactive”.

Q: Which Potency does the source give for `Clc1cc2c(NC3CCCC3)nnc(-c3ccncc3)c2cc1Cl` here?
A: Its Potency is “inactive”.

Q: Which Potency does the source give for `Cc1cc(N2CCN([C@@H]3CN[C@H](C(=O)N4CCSC4)C3)CC2)n(-c2ccccc2)n1` here?
A: The Potency was “inactive”.

Q: Which Potency does the source give for `CC1(C)C2CC(OC3OC(COC4OCC(O)(CO)C4O)C(O)C(O)C3O)C1(C)CC2O` (stereo unspecified) here?
A: The Potency was “inactive”.

Q: `COc1cc(C2Oc3c(OC)cc(CCCO)cc3C2CO)ccc1O[C@H]1O[C@H](C)[C@@H](O)[C@H](O)[C@@H]1O` (stereo partly specified) was tested. Which Potency did it give?
A: Its Potency is “inactive”.

Q: For `C=C1CC[C@@H]2[C@](C)(CO[C@@H]3O[C@H](CO)[C@@H](O)[C@H](O)[C@H]3O)[C@H](O)CC[C@@]2(C)[C@@H]1C/C=C1/C(=O)OC[C@H]1O`, which Potency is on record?
A: The Potency was “inactive”.
